Legend:
Assay in all cases: PBM binding z-score (relative to random genomic background probes); higher = stronger binding; sequences stand for … in GC…GCGATTGACAGCGTAGAATGAAGG
[1] = system: FXR:RXRa (NR concentration 270 nM, RXRa partner concentration 90 nM)
In short: (§1)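 Scanned fluorescence from custom Agilent 4×180K protein-binding microarrays was regression-normalized. Binding z-scores use random background probes as reference. Ligand-free nuclear receptor dimers were incubated on the arrays for 1 h and detected with antibodies against each partner (one per run).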

[2] = system: LXRa:RXRa (NR concentration 270 nM, RXRa partner concentration 90 nM)
In short: as §1

[3] = system: LXRa homodimer (NR concentration 270 nM)
In short: as §1

[4] = system: LXRb:RXRa (NR concentration 270 nM, RXRa partner concentration 90 nM)
In short: as §1

[5] = system: LXRb homodimer (NR concentration 270 nM)
In short: as §1

[6] = system: PPARa:RXRa (NR concentration 270 nM, RXRa partner concentration 90 nM)
In short: as §1

[7] = system: PPARg:RXRa (NR concentration 180 nM, RXRa partner concentration 90 nM)
In short: as §1

[8] = system: PPARg:RXRa 270nM:90nM, anti-RXR (NR concentration 270 nM, RXRa partner concentration 90 nM)
In short: as §1

[9] = system: PPARg:RXRa 30nM:10nM, anti-RXR (NR concentration 30 nM, RXRa partner concentration 10 nM)
In short: as §1

[10] = system: PPARg:RXRa 90nM:30nM, anti-RXR (NR concentration 90 nM, RXRa partner concentration 30 nM)
In short: as §1

[11] = system: PPARg:RXRa DBDmut IVT, anti-RXR (DBD mutation: RXRa K156A/R161A, NR concentration 270 nM, RXRa partner concentration 90 nM)
In short: as §1

[12] = system: PPARg:RXRa IVT, anti-PPARg (NR concentration 270 nM, RXRa partner concentration 90 nM)
In short: as §1

[13] = system: PPARg DBDmut:RXRa IVT, anti-PPARg (DBD mutation: PPARg1 K132A/R137A, NR concentration 270 nM, RXRa partner concentration 90 nM)
In short: as §1

[14] = system: PPARg DBDmut IVT, anti-PPARg (DBD mutation: PPARg1 K132A/R137A, NR concentration 270 nM)
In short: as §1

[15] = system: PPARg homodimer (NR concentration 180 nM)
In short: as §1

[16] = system: PXR:RXRa (NR concentration 270 nM, RXRa partner concentration 90 nM)
In short: as §1

[17] = system: PXR homodimer (NR concentration 270 nM)
In short: as §1

[18] = system: RARa:RXR (NR concentration 270 nM, RXRa partner concentration 90 nM)
In short: as §1

[19] = system: RARa homodimer (NR concentration 270 nM)
In short: as §1

[20] = system: RARb:RXRa (NR concentration 270 nM, RXRa partner concentration 90 nM)
In short: as §1

Sequence	PBM binding z-score [1]	PBM binding z-score [2]	PBM binding z-score [3]	PBM binding z-score [4]	PBM binding z-score [5]	PBM binding z-score [6]	PBM binding z-score [7]	PBM binding z-score [8]	PBM binding z-score [9]	PBM binding z-score [10]	PBM binding z-score [11]	PBM binding z-score [12]	PBM binding z-score [13]	PBM binding z-score [14]	PBM binding z-score [15]	PBM binding z-score [16]	PBM binding z-score [17]	PBM binding z-score [18]	PBM binding z-score [19]	PBM binding z-score [20]
ATCTAAAGGTCGACGAGGTGAGTATACACCGTTT	4.77	4.07	0.832	3.04	0.727	4.38	3.31	3.51	1.21	2.67	0.916	2.35	0.97	0.877	1.81	3.26	0.284	3.76	1.29	3.91
CCTACTGGGACAAAGGTCATTGATTCCAATGCTC	5.11	5.21	4.66	4.9	1.5	6.27	11.8	10.3	12.2	11.7	5.4	7.14	1.81	1.06	4.59	5.27	2.24	6.06	2	4.45
TCTTGTATATCAGCAGGTTAAGAAAGCTGGCCAA	0.775	0.883	0.29	1.03	0.727	0.972	-0.165	1.63	3.19	2.42	2.07	0.6	0.115	0.41	0.718	0.584	0.0851	0.998	0.982	0.687
TCATATAGGTAAATGCTTGGTGAAAGTCCGATCT	0.688	0.994	0.23	0.824	-0.0277	1.12	0.522	2.24	3.68	2.72	4.12	2.04	1.15	1.07	0.653	0.501	0.156	0.651	1.11	0.221
ATCTCTAGGTAAAGTTCAGTGAAAGATCGATAGA	1.38	2.08	1.69	1.3	0.964	2.35	3.26	4.38	2.33	3.93	2.6	2.6	1.37	0.916	1.68	2.11	1.93	1.86	1.27	2.86
GCTTACGGGTCAAAGGTTATATCATGAATAGAAT	7.77	6.12	1.25	5.78	1.03	6.94	11.4	9.51	10.9	11.1	4.73	5.93	2.65	2.07	4.59	6.41	0.529	8.44	1.02	4.55
TTACCAAGGTGAAACGTCGTTGATGCACGCCTTG	0.678	0.335	-0.246	0.141	-0.495	1.96	1.66	2.76	1.24	2.15	3.12	2.95	0.206	0.358	0.178	-0.0159	-0.972	0.592	-0.282	1.62
TCCTATAGGTAAACAGGTGAAAGTCCGTAAGTTA	0.613	0.51	0.24	0.845	-0.235	2.07	1.63	2.96	3.27	3.17	3.29	3.06	0.2	0.663	0.672	0.638	0.0288	0.69	0.325	0.692
ATATGTAGGTTAGCTCGGGTCATTCAGACTAGGC	2.55	4.5	1.52	2.65	0.733	4.08	4.25	3.8	1.34	3.09	6.41	6.32	1.69	1.22	2.02	4.79	1.22	3.11	0.826	2.09
CCTCGAAGGACAGAAGGTCAGAGCTGTCCGCTTT	1.13	1.56	0.132	1.28	-0.573	1.83	0.0228	0.429	-0.598	0.107	-0.0695	-0.0413	-0.921	-1.97	1.14	1.08	-0.321	1.83	0.748	3.06
TCTTGTAGATCAGCAGGTTAAAAAAGCTGGCCAA	0.198	0.216	-0.0606	0.293	-0.538	0.844	-0.455	1.44	2.6	1.94	1.58	0.467	-0.542	0.0495	0.159	0.148	-0.197	0.613	-0.11	0.0554
CCAGACAGGTGAGAAGGTAACGCAGCCTCGATTA	-0.0305	0.0782	-0.18	0.115	-0.496	0.743	0.809	0.998	-0.268	0.809	1.37	0.83	-0.151	-0.199	0.904	0.0317	0.012	0.312	0.438	0.806
CGGACTGGGGCAGAAAGGTTACCATACCATCCGG	0.574	0.739	-0.05	1.25	-0.31	2.7	2.62	3.46	1.89	2.62	3.24	4.12	-0.341	-0.159	1.44	1.41	0.0628	1.82	0.413	2.12
CCTTACGGGTCACGAGGTTATAACACGACGAGCG	6.57	4.63	0.527	4.2	-0.0357	6.03	7.47	6.56	3.19	5.53	3.55	5.17	1.01	0.726	2.11	4.38	0.145	5.6	0.574	4.58
